Compounds with a hit are over-represented: about 3.1% of the library has one in this group of screens.
PriA SSB inh: inhibitors of Klebsiella pneumoniae PriA binding to SSB C-terminal tail, primary screen, biochemical, AlphaScreen | PriA–SSB C-terminal tail interaction (Klebsiella pneumoniae) | AlphaScreen SSBct-PriA binding, biotinylated peptide | inhibition, % at 33 µM | hit rate 0.6% among 430,000; in the data active means inhibition mostly above about 37%, no sharp cut-off; inactive means mostly below about 20%;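 further: plate controls were negative control peptide for no effect and reference peptide for full effect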
Anthrax LF prot: Bacillus anthracis LF protease inhibitors, primary screen, biochemical, multiplex microsphere, MLPCN library | multiplex microsphere protease cleavage assay | hit rate 0.12% among 360,000 | AID 588501, 2011 | inhibition, % at 10 µM; further: plate controls were buffer without enzyme for full effect and enzyme alone for no effect
BoNT-A LC inh2: BoNT/A light chain protease inhibitors, primary screen, biochemical, flow cytometry, MLPCN library; inhibition, % at 10 µM; Botulinum neurotoxin type A light chain protease (Clostridium botulinum A str. ATCC 3502); AID 588499, 2011; multiplex microsphere protease substrate cleavage; hit rate 0.17% among 360,000; further: plate controls were buffer without enzyme for full effect and enzyme alone for no effect
BoNT-F LC inh: BoNT/F light chain protease inhibitors, primary screen, biochemical, flow cytometry, MLPCN library. Botulinum neurotoxin type F light chain protease (Clostridium botulinum). hit rate 0.22% among 360,000. inhibition, % at 10 µM. Multiplex microsphere protease cleavage assay; in the data active means inhibition above about 35%, passing the limit was not always enough; inconclusive means no clear call, values can overlap the other calls; further: plate controls were buffer without enzyme for full effect and enzyme alone for no effect
Autofluor counter: compound fluorescence in toxin protease inhibitor counterscreen; compound autofluorescence counterscreen, microsphere flow cytometry; stronger effect = higher value; fluorescence intensity (concentration not given with the values); hit rate 3.1% among 360,000; AID 624483; in the data active means fluorescence intensity above about 16000; inconclusive means no clear call, values can overlap the other calls
An asterisk follows results filed as active; ? = inconclusive; · = no result given. Unless noted, no stated cut-off is given here; in the data, active means inhibition above about 30%; inconclusive means no clear call, values can overlap the other calls; inactive means below that.

SMILES	PriA SSB inh	Anthrax LF prot	BoNT-A LC inh2	BoNT-F LC inh	Autofluor counter
CCC(=O)c1cc2c(cc1NC(=O)c1ccc(C)cc1)OCCO2	-10.9	-0.4	?	4.9	20255*
Cc1c(Cl)cccc1NC(=O)CN1CCN(CCO)CC1	-14.9	-11.1	1.5	2.0	22331*
O=C(c1csc(-n2cccc2)n1)N1CCN(c2ccccc2)CC1	-23.0	·	·	·	·
Cn1c(=O)c2c3c(sc2n2cnnc12)CCC3	4.9	-0.9	-0.1	-1.6	3279
Cc1c(NC(=O)C(C)OC(=O)Cc2ccccc2)c(=O)n(-c2ccccc2)n1C (stereo unspecified)	-18.5	0.6	-3.2	-3.7	24503*
C=CCN1C(=O)C(C)(C)COc2cc(NS(=O)(=O)c3ccc(F)cc3)ccc21	-4.0	·	·	·	·
O=C(CSc1cccc(C(F)(F)F)c1)Nc1ccc(Cl)cc1Cl	-4.6	-0.2	?	-2.0	19968*
O=c1c(-c2nnc(SCc3ccc(Cl)cc3Cl)o2)cccn1Cc1ccccc1	-6.7	0.5	?	-0.7	22041*
Cc1cnc(C(=O)Nc2nc(-c3ccccn3)cs2)cn1	119.5*	·	·	·	·
Cc1oc2c(c1C(=O)Nc1ccc(C(=O)O)cc1)CCCC2	5.3	-1.5	-1.3	1.0	17117*
C=CCOc1ccccc1/C=N/O	·	-1.6	?	-4.9	24314*
CCOc1ccc(-c2c(C#N)c(N)nc3sc(C(=O)c4ccccc4)c(N)c23)cc1	-4.0	8.2	10.2	2.0	4289
Cn1c(CCNC(=O)c2ccco2)nc2cc(NS(=O)(=O)c3ccc(Cl)cc3)ccc21	-14.8	-1.7	-6.0	-6.5	21550*
C/C(=N\Nc1nnc(C)c(=O)[nH]1)C(=O)O	·	-6.3	-0.2	-0.7	23478*
Cc1cccc(NC(=O)C2(c3ccc(F)cc3)CC2)c1C	-8.0	·	·	·	·
COc1cccc(CNCCc2c[nH]c3ccccc23)c1OCc1ccccc1	44.8*	-0.1	-1.1	-41.8	2520
CCN=C1SC(CC(=O)NC2CCCCC2)C(=O)N1CC (stereo unspecified)	-15.2	-0.4	?	-3.2	20571*
O=C(Nc1ccc(N2CCN(Cc3ccccc3)CC2)cc1)c1ncn[nH]1	2.7	-4.9	-0.4	-13.1	23010*
COc1ccc(C)cc1NC(=O)Cn1nc2ccc(SC(C)(C)C)nn2c1=O	-2.0	·	·	·	·
COc1ccc(NC(=O)C2=C(C)NC(=O)NC2c2cccc(OC)c2OC)c(OC)c1 (stereo unspecified)	17.0	2.8	?	-0.2	20365*
Cc1coc2cc3oc(=O)cc(C)c3cc12	-3.2	-8.4	-0.8	-11.6	7288
CCc1nnc(-c2ccc(NC(=O)C3CCCC3)cc2)o1	12.0	·	·	·	·
Cc1ccc(NC(=O)CSc2nc(NS(=O)(=O)c3ccc(C)cc3)cc(=O)[nH]2)cc1	-6.1	-1.5	?	3.7	19078*
CS(=O)(=O)N(CC(=O)NCC1CCCO1)Cc1ccc(Cl)cc1 (stereo unspecified)	-11.0	-1.6	-0.1	-32.7	3793
O=C(NCc1ccco1)c1cc(-c2cccc(Cl)c2)on1	-3.6	-11.5	2.6	3.0	21505*
SMILES	PriA SSB inh	Anthrax LF prot	BoNT-A LC inh2	BoNT-F LC inh	Autofluor counter
Cc1cc(C(=O)N2CCN(C[C@H](O)C3CC3)CC2)no1	-3.0	·	·	·	·
Cc1cc(C)c2c(=O)n(CC(=O)Nc3ccc(Cl)cc3)sc2n1	-5.3	-6.9	47.9*	4.7	3796
COc1ccccc1CNC(=O)c1ccc(CS(=O)(=O)c2ccccc2OC)o1	0.2	-2.7	-2.3	-4.0	22833*
O=C(/C=C/c1ccc(-c2nc3ccccc3s2)o1)c1cccs1	4.0	·	·	·	·
Cc1occc1C(=O)N1CCC2(CC1)OCCO2	2.7	-1.2	?	-1.1	23817*
CC(=O)N1CCc2c(sc3nc(SCc4cccc(Cl)c4)n(-c4ccccc4)c(=O)c23)C1	-4.0	·	·	·	·
CCOc1ccc(NC(=O)c2cc3c(=O)n(C)c4ccccc4c3n2C)cc1	-0.2	-14.4	-12.3	-86.8	18920*
CCOc1cnc(C(=O)NNC(=O)c2ccccc2Cl)o1	-7.0	·	·	·	·
COc1cccc(CNC(=O)N2CCc3nc4ccc(Cl)cn4c(=O)c3C2)c1	-2.0	·	·	·	·
CCCCn1c(=O)c(CC(C)=O)nc2ccccc21	9.4	-2.6	1.0	-5.0	2496
COCCCNC(=O)c1ccc(S(=O)(=O)c2ccc(C)cc2)c(NC(C)=O)c1	-1.7	-7.9	0.0	-12.8	3526
Cc1ccc(-n2nc(C)c3c(C)c(CCC(=O)NCc4ccco4)c(C)nc32)cc1	96.4*	-5.7	-0.7	2.6	4435

Source: PubChem BioAssay (several laboratories)
